Compound activity: PubChem BioAssay, National Center for Advancing Translational Sciences (NCATS)
Only some compounds are listed: those with a hit (about 7.4% of all), similar ones and a draw of the others.
ELG1 genotoxic = induces genotoxicity in HEK293T cells with luciferase-tagged ELG1; Potency, µM (titrated, usually from 46 µM), for the others: top-dose activity change, positive = activation, hits mostly activators; HEK293T ELG1-luciferase reporter, luminescence, 16 h; 330,000 tested, 1.3% active; also: % of control where 0% means no effect; nearly all actives have a fitted effect of over 60% in size
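DMSO vehicle served as control against compound-treated ELG1-luciferase HEK293T cells; exposure lasted 16 hr at 37 °C and 5% CO2, followed by ONE-Glo luminescence detection after 30 min.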
Rab9 prom act = activates the Rab9 promoter; 320,000 tested, 2.8% active; AID 485297; Potency, µM (doses to about 9.22 µM), for inactives: at the highest dose activation, negative = inhibition, most hits filed as activators; Huh7 Rab9 promoter-luciferase reporter, luminescence, 24 h; also: % of control where 0% means no effect; nearly all actives have a fitted effect of over 60% in size
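Stable Rab9-luc Huh7, 1500 cells/well, 2 h settle; cmpd in DMSO, 24 h, 37 °C/5% CO2; luciferase reagent 10 min RT; luminescence.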
NPC1 prom act = activators of NPC1 promoter; 320,000 tested, 2.4% active; Potency, µM (top dose mostly 9.22 µM), without a hit: top-dose activation, hits mostly activators; Huh7 NPC1 promoter luciferase reporter, 24 h; AID 485313; also: % of control where 0% means no effect; nearly all actives have a fitted effect of over 60% in size
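Luciferase expression driven by the NPC1 promoter was measured in stably transfected Huh7 cells after a 24 h compound incubation, using a luciferase reagent and a luminescence read.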
FLuc modulator = counter-screen for miR-21 project: firefly luciferase inhibitors or activators | Potency, µM (highest dose often 57.5 µM), for the others: at the highest dose activity change, negative = inhibition, usual class: inhibitors | purified FLuc, Km substrates, luminescence inhibition | 360,000 tested, 6.9% active | P08659;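 also: plate controls were vehicle for no effect and reference inhibitor for full effect; nearly all actives have a fitted effect of over 55% in size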
Target sequence (P08659 whole entry, looked up): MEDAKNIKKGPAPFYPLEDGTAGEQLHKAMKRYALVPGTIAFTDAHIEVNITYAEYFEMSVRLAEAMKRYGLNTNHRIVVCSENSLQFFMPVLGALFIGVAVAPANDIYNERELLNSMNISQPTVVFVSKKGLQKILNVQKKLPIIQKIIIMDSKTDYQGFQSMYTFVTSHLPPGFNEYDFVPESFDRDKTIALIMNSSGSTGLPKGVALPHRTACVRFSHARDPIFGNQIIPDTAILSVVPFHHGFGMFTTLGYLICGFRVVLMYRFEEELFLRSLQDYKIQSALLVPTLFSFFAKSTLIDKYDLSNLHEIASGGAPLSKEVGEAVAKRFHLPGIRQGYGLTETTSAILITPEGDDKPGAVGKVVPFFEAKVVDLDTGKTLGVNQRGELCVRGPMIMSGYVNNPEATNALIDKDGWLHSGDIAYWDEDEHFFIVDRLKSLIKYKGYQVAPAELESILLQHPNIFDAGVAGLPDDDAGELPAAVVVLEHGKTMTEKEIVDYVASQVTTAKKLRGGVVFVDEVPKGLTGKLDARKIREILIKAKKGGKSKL
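Purified P. pyralis luciferase, 10 nM final, with Km-level 10 uM D-luciferin and 10 uM ATP in 50 mM Tris acetate pH 7.5, 10 mM Mg acetate, 0.01% Tween-20, 0.05% BSA; 6-point qHTS titration about 60 µM downward; luminescence read.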
SMN2 splice up = enhancers of SMN2 splice variant expression; Potency, µM (highest dose often 46.1 µM), inactives show at the highest dose activity change, positive = activation, usual class: activators; AID 1458; HEK293 SMN2-luciferase splicing reporter, luminescence, 30-36 h; 210,000 tested, 2.8% active; also: % of control where 0% means no effect; nearly all actives have a fitted effect of over 55% in size
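HEK293 cells carry an SMN2 […]–luciferase reporter in which exon 7 inclusion puts luciferase in frame. Cells were plated 10-12 h before compound addition, then incubated 30-36 h at 37C. ONE-Glo luminescence was read; sodium butyrate at 4.5 mM final served as control.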
Starred values were filed as active, the others as inactive; ? = inconclusive; · = not tested or not shown; [ ] = remark or other dose. Calls follow the shape of the dose curve; as a rule, active = well fitted curve in the direction sought with a large enough effect; inconclusive = small, poorly fitted or top-dose-only effect, or another doubt; inactive = no such curve, though single readings can be large; an effect the other way counts as inactive or inconclusive. Potency is read from the fitted curve at half-maximal effect.

SMILES	ELG1 genotoxic	Rab9 prom act	NPC1 prom act	FLuc modulator	SMN2 splice up
COc1ccc(CC(=O)NCc2nnc(SCC(=O)Nc3cccc(F)c3)n2C)cc1	0%	-8%	0%	15µM*	5%
O=C(N/N=C1\CCCc2ccccc21)c1ccc([N+](=O)[O-])cc1	?	3.5µM*	?	6µM*	14µM*
CCCn1nnc(NC(=O)c2ccc3ccccc3c2)n1	3%	?	?	15µM*	·
O=C(N/N=C/c1ccc(OC(=O)c2cccs2)cc1)c1ccccn1	7.3µM*	3.2µM*	2.5µM*	1.5µM*	·
C(=N\N1CCN(c2ccccn2)CC1)/c1cccc2ccccc12	-3%	2%	2%	17µM*	·
CC(C)(C)c1ccc(OCC(=O)Nc2cccc(S(=O)(=O)NC3=NCCCCC3)c2)cc1	0%	-1%	-1%	11µM*	·
COC(=O)c1cccc(Oc2cccc(C(F)(F)F)c2)n1	1%	-1%	0%	-5%	4%
Clc1ccccc1-c1nc(-c2ccccc2)n[nH]1	?	2.8µM*	3.2µM*	6.7µM*	?
CN(Cc1ccccc1Br)C(=O)CSc1nnnn1C1CC1	-1%	10%	-2%	-3%	·
CC(C)C(=O)Nc1nnc(-c2ccco2)s1	12%	28%	14%	-18%	·
COc1cc(OC)cc(C(=O)Nc2ccc3c(c2)N(C2CCCC2)C(=O)c2ccccc2S3)c1	·	·	·	-5%	·
CC(C)C(NC(=O)C1CCCCC1)C(=O)Nc1ccncc1 (centres undefined)	0%	1%	-2%	2%	4%
COc1cc(CN(C(=O)c2cc3ccccc3oc2=O)C2CCS(=O)(=O)C2)cc(OC)c1OC (centres undefined)	3%	0%	-1%	-17%	2%
Cc1ccc2nc(N3CCOCC3)c(C=O)cc2c1	?	13%	23%	21µM*	·
COc1ccc(CCNC(=O)c2oc3ccccc3c2C)cc1	0%	-4%	-3%	19µM*	·
CC1CCc2c(sc3ncnc(SCC(=O)Nc4ccc(C(=O)O)cc4)c23)C1 (centres undefined)	3%	-2%	-1%	?	·
O=C(NNc1nc2cc3c(cc2s1)OCCO3)c1ccc(F)cc1	6%	27%	17%	?	24%
COc1ccc(N2CCN(C(=O)COc3ccccc3C#N)CC2)cc1	·	·	·	0%	-15%
Cc1cccc2cc(-c3nc4ccc(C(=O)O)cc4[nH]3)c(=O)oc12	?	?	?	0.43µM*	·
COc1ccc(N=Nc2ccc(N)nc2N)cc1	9.2µM*	2.5µM*	1µM*	2.4µM*	·
CCOC(=O)Cc1csc(NC(=S)NC(=O)c2ccc(F)cc2)n1	-1%	5%	-2%	?	-7%
O=C(NC(=S)Nc1ccc2c(c1)OCCO2)c1cccc(Br)c1	?	3.2µM*	3.2µM*	11µM*	13µM*
N/C(=N\N=C\c1ccc(O)cc1)c1nonc1N	?	3.5µM*	3.2µM*	11µM*	16µM*
Oc1[nH]c2ccccc2c1N=Nc1cccc(Cl)c1	?	?	30%	5.4µM*	·
O=C(COC(=O)c1c(F)cccc1F)Nc1ccc2c(c1)OCO2	2%	0%	-1%	6.7µM*	·
SMILES	ELG1 genotoxic	Rab9 prom act	NPC1 prom act	FLuc modulator	SMN2 splice up
Cc1ccc(Cn2c(CNC(=O)c3cccc(C)c3)nc3ccccc32)cc1	·	·	·	-1%	9%
CCn1c(=O)c2c(n3c(=S)[nH]nc13)-c1ccccc1CC21CCCCC1	5%	2%	-5%	15µM*	-18%
O=C(Nc1nnc(Cc2ccccc2)s1)c1ccccc1	?	?	3.2µM*	-18%	·
CC(C)NC(=O)CCc1nnc(Cc2cccc(C(F)(F)F)c2)o1	?	?	?	15µM*	·
Cc1ccc(S(=O)(=O)CCc2nnc(NC(=O)COc3cccc(C)c3)s2)cc1	4%	0%	1%	-1%	-8%
COc1ccc(CC(=O)NCC(=O)N=Nc2c(O)[nH]c3ccccc23)cc1	1%[9.26 µM]	6%	2%	2%	·
COc1ccc(N2C(=O)S[C@@H]3CS(=O)(=O)C[C@@H]32)cc1	1%	-2%	1%	1%	-3%
O=C(CCNC(=O)c1ccc(Br)cc1)Nc1cccc(S(=O)(=O)N2CCCC2)c1	-8%	-1%	0%	-2%	·
O=C(CSc1nnc(-c2ccccc2F)o1)Nc1ccccc1Cl	·	·	·	1%	·
